Laboratory results taken from PubChem BioAssay (NCATS).
Inconclusive results are not listed. Values without a mark were called inactive. The source made the active and inactive calls. The call rests on the fitted dose curve; in most records, active means well fitted cell-killing curve with a large enough effect; inconclusive means small, poorly fitted or top-dose-only effect, or effect the other way; inactive means flat fitted curve, though single readings scatter.

Tested on: CASKI
Test: Primary qHTS to identify gynecologic anti-cancer compounds using libraries of approved drugs and bioactive compounds (AID 1345084); further: nearly all actives have a fitted effect of over 55% in size
Settings: Gynecologic cancer cell panel viability, ATPlite luminescence, 48 h; series mostly up to 57.5 µM; activity change, negative = cytotoxicity: at the top concentration
Procedure, shortened: (§1)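 Measured: luminescence after ATPlite addition (15 min, RT). Exposure: 48 h, 37 C, 5% CO2.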
On the % scale 0 is the no-effect control and ±100 the full control effect; potency means the concentration at half of the fitted maximal effect.

Going from `Cc1c(C(=O)Nc2ccc(N3C[C@@H](C)O[C@@H](C)C3)nc2)cccc1-c1ccc(OC(F)(F)F)cc1` to `CN1CCN(c2cccc(Nc3nc4c(-c5ccc(S(C)(=O)=O)cc5)cccn4n3)c2)CC1`, the “activity change, negative = cytotoxicity” value falls from 13.7% to 6.67%.

Compared with `CC(C)(C)c1nc(-c2cccc(NS(=O)(=O)c3c(F)cccc3F)c2F)c(-c2ccnc(N)n2)s1`, `O=S(=O)(O)c1ccc2cc(N=Nc3cc(S(=O)(=O)O)c4cccnc4c3O)ccc2c1` is lower in “activity change, negative = cytotoxicity” value: 16.5% for the first, 1.53% for the second.

Going from `N#Cc1ccc(Oc2ccc3c(c2)COB3O)cc1` to `OC[C@H]1O[C@@H](OCCc2ccc(O)cc2)[C@H](O)[C@@H](O)[C@H]1O`, the “activity change, negative = cytotoxicity” value falls from 0.0319% to -1.16%.

For `Nc1ncnc2c1c(-c1cccc(OCc3ccccc3)c1)cn2C1CC(CN2CCC2)C1` (centres undefined), the Potency was 28.2 µM (active).
`O[C@@H](COc1cccc2ncccc12)CN1CCN(C2c3ccccc3[C@@H]3[C@H](c4ccccc42)C3(F)F)CC1` (some centres undefined) was tested, and the Potency was “inactive”.

Tested on: Es-2
Test: as above
Settings: Gynecologic cancer cell panel viability, ATPlite luminescence, 48 h; series mostly up to 57.5 µM; activity change, negative = cytotoxicity: at the top concentration
Procedure, shortened: as §1

Compared with `CCc1cccc(CC)c1NC(=O)N1Cc2[nH]nc(NC(=O)c3ccc(N4CCN(C)CC4)cc3)c2C1`, `CN1CCN(c2cccc(Nc3nc4c(-c5ccc(S(C)(=O)=O)cc5)cccn4n3)c2)CC1` is lower in “activity change, negative = cytotoxicity” value: -0.572% for the first, -3.91% for the second.

Going from `Cc1c(C(=O)Nc2ccc(N3C[C@@H](C)O[C@@H](C)C3)nc2)cccc1-c1ccc(OC(F)(F)F)cc1` to `CCN(CCO)CCCOc1ccc2c(Nc3cc(CC(=O)Nc4cccc(F)c4)[nH]n3)ncnc2c1`, the “activity change, negative = cytotoxicity” value falls from -5.61% to -8.75%.

First: Cc1cc(C(C)Nc2ccccc2)c2nc(N3CCOCC3)cc(=O)n2c1 (centres undefined)
Second: O=S(=O)(O)c1ccc2cc(N=Nc3cc(S(=O)(=O)O)c4cccnc4c3O)ccc2c1
The “activity change, negative = cytotoxicity” value of the first is higher: 0.127% for the first, -1.48% for the second.

Going from `N#Cc1ccc(Oc2ccc3c(c2)COB3O)cc1` to `OC[C@H]1O[C@@H](OCCc2ccc(O)cc2)[C@H](O)[C@@H](O)[C@H]1O`, the “activity change, negative = cytotoxicity” value falls from 6.72% to 0.381%.

`O[C@@H](COc1cccc2ncccc12)CN1CCN(C2c3ccccc3[C@@H]3[C@H](c4ccccc42)C3(F)F)CC1` (some centres undefined) was tested, and the Potency was “inactive”.

Tested on: HeLa
Test: as above
Settings: Gynecologic cancer cell panel viability, ATPlite luminescence, 48 h; series mostly up to 57.5 µM; activity change, negative = cytotoxicity: at the top concentration
Procedure, shortened: as §1

For `CCc1cccc(CC)c1NC(=O)N1Cc2[nH]nc(NC(=O)c3ccc(N4CCN(C)CC4)cc3)c2C1`, the Potency was 3.16 µM (active).
`O[C@@H](COc1cccc2ncccc12)CN1CCN(C2c3ccccc3[C@@H]3[C@H](c4ccccc42)C3(F)F)CC1` (some centres undefined) was tested, and the Potency was “inactive”.

Going from `Cc1c(C(=O)Nc2ccc(N3C[C@@H](C)O[C@@H](C)C3)nc2)cccc1-c1ccc(OC(F)(F)F)cc1` to `CN1CCN(c2cccc(Nc3nc4c(-c5ccc(S(C)(=O)=O)cc5)cccn4n3)c2)CC1`, the “activity change, negative = cytotoxicity” value falls from -3.78% to -23.2%.

Compared with `Cc1cc(C(C)Nc2ccccc2)c2nc(N3CCOCC3)cc(=O)n2c1` (centres undefined), `CC(C)(C)c1nc(-c2cccc(NS(=O)(=O)c3c(F)cccc3F)c2F)c(-c2ccnc(N)n2)s1` is higher in “activity change, negative = cytotoxicity” value: -0.673% for the first, 12% for the second.

Compared with `N#CC1(c2cccc(C(=O)Nc3cc(Oc4ccc5nc(NC(=O)C6CC6)sc5n4)ccc3F)c2Cl)CC1`, `CCN(CCO)CCCOc1ccc2c(Nc3cc(CC(=O)Nc4cccc(F)c4)[nH]n3)ncnc2c1` is lower in “activity change, negative = cytotoxicity” value: -21.8% for the first, -24.1% for the second.

Compared with `O=S(=O)(O)c1ccc2cc(N=Nc3cc(S(=O)(=O)O)c4cccnc4c3O)ccc2c1`, `OC[C@H]1O[C@@H](OCCc2ccc(O)cc2)[C@H](O)[C@@H](O)[C@H]1O` is lower in “activity change, negative = cytotoxicity” value: 4.69% for the first, -1.77% for the second.

Tested on: Hek293T
Test: as above
Settings: Gynecologic cancer cell panel viability, ATPlite luminescence, 48 h, control line for the selectivity index; series mostly up to 57.5 µM; activity change, negative = cytotoxicity: at the top concentration
Procedure, shortened: as §1

Going from `CCc1cccc(CC)c1NC(=O)N1Cc2[nH]nc(NC(=O)c3ccc(N4CCN(C)CC4)cc3)c2C1` to `CN1CCN(c2cccc(Nc3nc4c(-c5ccc(S(C)(=O)=O)cc5)cccn4n3)c2)CC1`, the “activity change, negative = cytotoxicity” value rises from -23.5% to 16.2%.

Compared with `Cc1c(C(=O)Nc2ccc(N3C[C@@H](C)O[C@@H](C)C3)nc2)cccc1-c1ccc(OC(F)(F)F)cc1`, `CCN(CCO)CCCOc1ccc2c(Nc3cc(CC(=O)Nc4cccc(F)c4)[nH]n3)ncnc2c1` is higher in “activity change, negative = cytotoxicity” value: -19.6% for the first, 2.43% for the second.

Going from `Cc1cc(C(C)Nc2ccccc2)c2nc(N3CCOCC3)cc(=O)n2c1` (centres undefined) to `CC(C)(C)c1nc(-c2cccc(NS(=O)(=O)c3c(F)cccc3F)c2F)c(-c2ccnc(N)n2)s1`, the “activity change, negative = cytotoxicity” value falls from 22% to 0.224%.

First: O=S(=O)(O)c1ccc2cc(N=Nc3cc(S(=O)(=O)O)c4cccnc4c3O)ccc2c1
Second: N#Cc1ccc(Oc2ccc3c(c2)COB3O)cc1
The “activity change, negative = cytotoxicity” value of the first is higher: 5.44% for the first, 2.07% for the second.

For `OC[C@H]1O[C@@H](OCCc2ccc(O)cc2)[C@H](O)[C@@H](O)[C@H]1O`, the “activity change, negative = cytotoxicity” value was 5.32%.

With `Nc1ncnc2c1c(-c1cccc(OCc3ccccc3)c1)cn2C1CC(CN2CCC2)C1` (centres undefined) the Potency was 14.1 µM (active).
`O[C@@H](COc1cccc2ncccc12)CN1CCN(C2c3ccccc3[C@@H]3[C@H](c4ccccc42)C3(F)F)CC1` (some centres undefined) was tested, and the Potency was “inactive”.

Tested on: JEG-3
Test: as above
Settings: Gynecologic cancer cell panel viability, ATPlite luminescence, 48 h; series mostly up to 57.5 µM; activity change, negative = cytotoxicity: at the top concentration
Procedure, shortened: as §1

Compared with `CCc1cccc(CC)c1NC(=O)N1Cc2[nH]nc(NC(=O)c3ccc(N4CCN(C)CC4)cc3)c2C1`, `CN1CCN(c2cccc(Nc3nc4c(-c5ccc(S(C)(=O)=O)cc5)cccn4n3)c2)CC1` is higher in “activity change, negative = cytotoxicity” value: -21.4% for the first, 4.98% for the second.

Compared with `Cc1c(C(=O)Nc2ccc(N3C[C@@H](C)O[C@@H](C)C3)nc2)cccc1-c1ccc(OC(F)(F)F)cc1`, `N#CC1(c2cccc(C(=O)Nc3cc(Oc4ccc5nc(NC(=O)C6CC6)sc5n4)ccc3F)c2Cl)CC1` is lower in “activity change, negative = cytotoxicity” value: 6.21% for the first, -7.22% for the second.

Going from `Cc1cc(C(C)Nc2ccccc2)c2nc(N3CCOCC3)cc(=O)n2c1` (centres undefined) to `CC(C)(C)c1nc(-c2cccc(NS(=O)(=O)c3c(F)cccc3F)c2F)c(-c2ccnc(N)n2)s1`, the “activity change, negative = cytotoxicity” value rises from 6.99% to 11.9%.

Compared with `O=S(=O)(O)c1ccc2cc(N=Nc3cc(S(=O)(=O)O)c4cccnc4c3O)ccc2c1`, `CCN(CCO)CCCOc1ccc2c(Nc3cc(CC(=O)Nc4cccc(F)c4)[nH]n3)ncnc2c1` is lower in “activity change, negative = cytotoxicity” value: 2.44% for the first, 1.97% for the second.

Compared with `N#Cc1ccc(Oc2ccc3c(c2)COB3O)cc1`, `OC[C@H]1O[C@@H](OCCc2ccc(O)cc2)[C@H](O)[C@@H](O)[C@H]1O` is higher in “activity change, negative = cytotoxicity” value: -0.0489% for the first, 15.2% for the second.

In the case of `O[C@@H](COc1cccc2ncccc12)CN1CCN(C2c3ccccc3[C@@H]3[C@H](c4ccccc42)C3(F)F)CC1` (some centres undefined), the Potency was “inactive”.
